Source: PubChem BioAssay AID1259374 (The Scripps Research Institute Molecular Screening Center, 2018)
Several values for one entry are separate records, joined by “and”; a condition that tells them apart may be missing. Identical values can stand only once. The whole screen tested about 650,000 compounds, of which about 5,900 (0.91%) were called active. Rule as the data show it: active = inhibition above about 50%; inactive = the rest. The full list was thinned out, with actives kept by preference.

Molecular target: Microphthalmia-associated transcription factor (Homo sapiens) (UniProt O75030)
Sequence (O75030 whole entry, looked up): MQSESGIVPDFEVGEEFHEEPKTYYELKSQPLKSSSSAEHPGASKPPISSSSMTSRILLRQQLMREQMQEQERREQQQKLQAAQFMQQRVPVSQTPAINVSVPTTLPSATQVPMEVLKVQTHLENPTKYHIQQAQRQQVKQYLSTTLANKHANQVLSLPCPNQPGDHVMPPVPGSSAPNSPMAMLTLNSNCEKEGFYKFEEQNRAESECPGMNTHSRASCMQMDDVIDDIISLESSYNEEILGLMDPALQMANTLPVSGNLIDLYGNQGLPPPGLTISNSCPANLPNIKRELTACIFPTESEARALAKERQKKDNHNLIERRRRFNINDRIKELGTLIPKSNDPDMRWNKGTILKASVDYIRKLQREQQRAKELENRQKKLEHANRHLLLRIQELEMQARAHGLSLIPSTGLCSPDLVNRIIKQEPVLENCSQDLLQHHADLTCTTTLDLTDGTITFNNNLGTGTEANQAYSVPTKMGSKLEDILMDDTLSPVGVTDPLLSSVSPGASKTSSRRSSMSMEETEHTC
Test: MITF inhibitors, primary screen, biochemical, AlphaScreen, human (AID 1259374);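 also: 0% = vehicle wells with protein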
Conditions: AlphaScreen MITF homodimerization, bead proximity signal; at 2.6 µM; stronger effect = higher value

Row | Compound | inhibition
1 | CC(C)Nc1cc(N2CCC3(CC2)OCCO3)c2noc3c2c1C(=O)c1ccccc1-3 | 55.8% (active)
2 | CSc1ccc(CN2CCN(C(=O)c3cccc(F)c3)CC2)cc1 | 34.1% (inactive)
3 | COc1cccc(OC)c1C(=O)N1CCN(Cc2ccccc2F)CC1 | 55.7% (active)
4 | COc1cc(CN2CCN(c3nccn3C)CC2)cc(OC)c1 | 8.7% (inactive)
5 | CC(CC(=O)N(CC(N)=O)C(C)C)c1ccccc1 (stereo not given) | -5.95% (inactive)
6 | CC(C)CC(C(=O)O)N1C(=O)c2ccccc2C1=O (stereo not given) | 6.74% (inactive)
7 | C/C(=N\c1ccccn1)c1c(O)c2ccccc2oc1=O | 5.79% (inactive)
8 | O=C(CN1CCSCC1)N/N=C/c1ccc(Cl)cc1 | 17.4% (inactive)
9 | Cn1c(C(=O)O)c(CC(=O)NCc2ccc(F)cc2)c2ccccc21 | 63.1% (active)
10 | COc1cc(CN2CCN(Cc3ccco3)CC2)c([N+](=O)[O-])cc1OC | 84.4% (active)
11 | O=C(c1ccccc1F)N1CCN(c2ccc(-c3cccnc3)nn2)CC1 | 4.6% (inactive)
12 | CCN(CCCNC(=O)CCCn1c(=S)[nH]c2cc3c(cc2c1=O)OCO3)c1cccc(C)c1 | 2.49% (inactive)
13 | Fc1cccc(Cl)c1Cn1nnc(-c2ccncc2)n1 | 74% (active)
14 | c1ccc(CCCNc2nccc(Nc3ccncn3)n2)cc1 | 10.6% (inactive)
15 | Cc1cccc(C(=O)Nc2ccc3oc(-c4ccc(Cl)c(Cl)c4)nc3c2)c1 | 6.63% (inactive)
16 | Cc1ccc(NC(=O)C2C3C=CC4(O3)C2C(=O)N(C2CCCCCCC2)C4C(=O)NC2CCCCC2)cc1Cl (stereo not given) | -0.34% (inactive)
17 | Cc1cccc(NC(=O)CC[C@H]2CN(Cc3ccccc3)CC[C@H]2N(C)C)c1 | -2.16% (inactive)
18 | COc1cc(/C=C/C(=O)OCC(N)=O)ccc1OCC#N | 6.64% (inactive)
19 | CCC(C)NCC(=O)Nc1cccc(C)c1C (stereo not given) | -0.21% (inactive)
20 | CCN1CCN(Cc2c(O)ccc3cc(-c4ccccc4)c(=O)oc23)CC1 | 2.19% (inactive)
21 | COc1ccc(OC)c(-n2nnnc2SCC(=O)N2CCc3ccccc32)c1 | 9.95% (inactive)
22 | COc1cc(N2CCOCC2)ccc1Nc1cc(Nc2ccccc2-n2cccn2)c(C(F)(F)F)cn1 | 57.2% (active)
23 | CC(C)CCCN1CCC(N2CCN(Cc3ccc4c(c3)OCO4)CC2)CCC1=O (stereo not given) | -10.8% (inactive)
24 | O=C(Cc1ccccc1[N+](=O)[O-])NNC(=O)Nc1ccccc1C(F)(F)F | 13.8% (inactive)

Row | Compound | inhibition
25 | COc1cccc(CN2CCC(C(=O)NC(C)(C)C)CC2)c1 | 18.9% (inactive)
26 | COc1ccccc1N1CCN(C2CCN(Cc3ccccc3[N+](=O)[O-])CC2)CC1 | -2.11% (inactive)
27 | CC1CN(c2ccc(/C=C(\C#N)c3nc4ccccc4[nH]3)o2)CC(C)O1 (stereo not given) | -14.4% (inactive)
28 | Cc1ccc(C(C)C)c(OCc2n[nH]c(=S)n2C)c1 | 2.35% (inactive)
29 | COc1ccc(CN2CCN(CCCc3ccccc3)C(CCO)C2)cc1O (stereo not given) | 7.3% (inactive)
30 | O=C(NCCO)/C(=C/c1ccco1)NC(=O)c1ccccc1 | 13.5% (inactive)
31 | COC(=O)c1ccccc1NC(=O)CC1Nc2cc(C)c(C)cc2NC1=O (stereo not given) | 6.95% (inactive)
32 | Cc1ccc(OCCN2CCNCC2)c(Cl)c1 | 36.1% (inactive)
33 | Cc1cc(C)n2c(SCc3nc4sc(C)c(C)c4c(=O)[nH]3)nnc2n1 | 7.98% (inactive)
34 | Cc1cc(OCC(O)CNCC(C)O)c(C(C)C)cc1Cl (stereo not given) | 0.85% (inactive)
35 | CC(=O)Oc1ccc(C(=O)N2CCN(Cc3ccc4c(c3)OCO4)CC2)cc1 | -6.96% (inactive)
36 | O=C1NC(=S)N(c2ccccc2)C(=O)/C1=C/c1ccc(I)o1 | 59.5% (active)
37 | CC(C)(C)n1nnnc1C(c1ccc(Cl)cc1)N1CCSCC1 (stereo not given) | -19.9% (inactive)
38 | Cc1nc(-c2cncc(Br)c2)cc(N2CCC(O)CC2)n1 | 3.37% (inactive)
39 | Cc1ccnc(NC(c2ccccc2Cl)c2ccc3cccnc3c2O)c1 (stereo not given) | 22.3% (inactive)
40 | COc1ccc(CN2CCN(Cc3cc(OC)c(OC)c(OC)c3)CC2)cc1 | 70.5% (active)
41 | CCOC(=O)C1C(=O)C=C(c2ccc(F)cc2)CC1c1cccs1 (stereo not given) | -5.44% (inactive)
42 | COc1cc(C2N=C(c3ccccc3)C(C)(C)N2O)ccc1O (stereo not given) | 2.87% (inactive)
43 | COc1cc(/C=N/NC(=O)c2cccnc2)ccc1Oc1ccc([N+](=O)[O-])cc1[N+](=O)[O-] | 12.4% (inactive)
44 | Cc1ccc2c(c1)-c1onc(C(=O)Nc3ccc(Cl)cn3)c1CO2 | 12.1% (inactive)
45 | CCS(=O)(=O)N1CCN(C2CCCCC2C)CC1 (stereo not given) | 51.2% (active)
46 | COc1cc(CN2CCN(C3CCCC3)C(CCO)C2)cc(OC)c1OC (stereo not given) | -4.18% (inactive)
47 | C=CCNC(=O)C(=O)Nc1ccccc1CC | 19.9% (inactive)
48 | O=C(CNC1CCCC1)Nc1ccc(N2CCCC2)cc1 | 6.86% (inactive)

Row | Compound | inhibition
49 | CSc1ccc(CN2CCN(S(=O)(=O)c3ccc([N+](=O)[O-])cc3)CC2)cc1 | 53.2% (active)
50 | N#Cc1cc2cc3c(cc2nc1SCC(=O)Nc1nccs1)OCO3 | 5.9% (inactive)
51 | CCCCNC(=S)N/N=C/c1ccccc1OCC(=O)O | -2.56% (inactive)
52 | c1ccc2cc(OCCOCCN3CCOCC3)ccc2c1 | 12.8% (inactive)
53 | CCOC(=O)c1c(NC(=O)c2ccc(OC)cc2OC)sc(C(C)=O)c1C | 7.53% (inactive)
54 | CC12CCOCC1C2C(=O)Nc1ccc(N=Nc2ccccc2)cc1 (stereo not given) | -6.59% (inactive)
55 | Cc1ccc(NC(=O)C(C)C2Sc3ccccc3NC2=O)c(C)c1 (stereo not given) | 9.32% (inactive)
56 | O=C1NC(c2cccs2)C(C(=O)c2cccnc2)C(O)(C(F)(F)F)N1 (stereo not given) | -3.66% (inactive)
57 | COCCn1nnnc1C(c1cccnc1)N1CCN(c2ccccc2OC)CC1 (stereo not given) | -7.29% (inactive)
58 | O=C(CN1CCN(C(=O)Nc2c(F)cccc2F)CC1)c1ccco1 | 39.7% (inactive)
59 | CCN(CC)CC(=O)Nc1c2c(nc3ccccc13)N(c1cccc(C)c1)CC2 | 65.6% (active)
60 | COc1cc2nc(-c3cccc(C(C)=O)c3)nc(N)c2cc1OC | 60.9% (active)
61 | COc1ccccc1NC(=O)N1CCC(CO)(Cc2ccccc2Cl)CC1 | -1.19% (inactive)
62 | Oc1c(C(c2ccccn2)N2CCOCC2)ccc2cccnc12 (stereo not given) | 75.7% (active)
63 | CCC1CN(Cc2ccccn2)Cc2ccc(Cl)cc2O1 (stereo not given) | -11.7% (inactive)
64 | CCOC(=O)c1c(NC(=O)COc2ccc(C)cc2Br)sc2c1CCC(C)C2 (stereo not given) | 14.2% (inactive)
65 | O=C(C1CCN(Cc2nc3ccccc3[nH]2)CC1)N1CCN(c2ccccn2)CC1 | 51.4% (active)
66 | O=C(OCCN1CCOCC1)C1(c2ccccc2)CCCCC1 | 3.29% (inactive) and -3.71% (inactive)
67 | COc1ccc(CN2CCCCC2)c(OC)c1 | -6.28% (inactive)
68 | Cc1cc(C(F)(F)F)nn1CC(=O)Nc1ccc(I)c(Cl)c1 | 6.94% (inactive)
69 | COc1ccc(C(=O)N2CCCCO2)cc1OC1CCN(C(C)=O)CC1 | 2.51% (inactive)
70 | CN(c1ccccc1)S(=O)(=O)c1ccc(C(=O)N2CCc3ccccc32)cc1 | -6.36% (inactive)
71 | C=CCNC(=O)c1cc2cc(Cl)ccc2oc1=O | 12.4% (inactive)
72 | CC(=O)Nc1cc(C(=O)NCCN2CCOCC2)cc(-n2ncc3cc(Nc4c(Cl)cccc4Cl)ccc32)c1 | -3% (inactive)

Row | Compound | inhibition
73 | O=C1CCCN1CCn1cnc2c(Nc3ccc(N4CCOCC4)cc3)nc(NCc3ccc4c(c3)OCO4)nc21 | 15.2% (inactive)
74 | COC(=O)Cn1cc(-c2ccc([N+](=O)[O-])cc2)nc1SCC(=O)NC(C)(C)C | -1.03% (inactive)
75 | CNC(=O)c1c(NC(=O)C2CCCCC2)sc2c1CCC(C)C2 (stereo not given) | -7.36% (inactive)
76 | COc1cc(CNC(C)(C)C)ccc1OCCO | -1.33% (inactive)
77 | O=C1C2C3CC(C(Br)C3Br)C2C(=O)N1C1CCCCC1 (stereo not given) | -2.53% (inactive)
78 | CC(=O)/C=C/c1oc2ccccc2c1-c1ccc(C)o1 | 21.6% (inactive)
79 | CC(=O)Nc1cccc(NC(=O)Cn2cnc3c(nnn3Cc3ccccc3F)c2=O)c1 | 11.8% (inactive)
80 | COc1ccc2[nH]c3c(c2c1)CCOC31CCN(C(=O)N[C@@H](C)c2ccccc2)CC1 | -20.6% (inactive)
81 | COc1cc(/C=C(/C#N)C(N)=S)c(Br)cc1O | 24.1% (inactive)
82 | COc1ccc(S(=O)(=O)N2CCN(Cc3ccccc3Cl)CC2)cc1 | 8.12% (inactive)
83 | Cc1cc(SCC(=O)N2CCOCC2)nc2ccccc12 | 14.6% (inactive)
84 | CSc1cccc(NC(=O)C2C3C=CC4(O3)C2C(=O)N(C2CCCC(C)C2C)C4C(=O)NC2CCCCC2)c1 (stereo not given) | -2.61% (inactive)
85 | COc1cccc(C(C)N(C)C(=O)c2cc(COc3ccc(C(C)=O)cc3)on2)c1 (stereo not given) | 11.1% (inactive)
86 | CCCNC(=O)N1CCCC(N2CCN(Cc3ccc4c(c3)OCO4)CC2)C1 (stereo not given) | 12.8% (inactive)
87 | O=C(Cc1cccs1)N/N=C\C=C\c1ccco1 | 64.5% (active)
88 | COc1cc(OC)c(OC)cc1CN1CCN(C(=O)c2cccs2)CC1 | 35.6% (inactive)
89 | O=C(O)CCCCC1SCC2NC(=O)NC21O (stereo not given) | 115% (active)
90 | C=CCNC(=O)C(=O)Nc1cc(C)ccc1OC | 12.4% (inactive)
91 | COc1cc(Nc2ncnc3c2nc(N2CCN(Cc4ccc5c(c4)OCO5)CC2)n3C(C)C)cc(OC)c1OC | 5.48% (inactive)
92 | Cc1nccn1CCNC(=O)Cn1nnnc1CN1CCCCCC1 | 0.85% (inactive)
93 | Cc1ccc2[nH]c3nc(N/N=C/c4ccc(N(C)C)cc4)nnc3c2c1 | 15.6% (inactive)
94 | N#Cc1c(-n2ncnc2-c2ccccc2)sc2c1CCCC2 | -14.9% (inactive)
95 | O=C(Cc1csc(Nc2ccc(Cl)cn2)n1)NCc1ccccc1Cl | 13.2% (inactive)
